Laboratory results published in PubChem BioAssay.
Values joined by “and” are separate entries in the source; they are usually repeats but may differ in a detail not shown here. Equal entries are not always repeated. Records with an inconclusive call do not appear. Active and inactive are the calls of the source.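 How the source made its calls, unless noted: active means normalized viability below 100% at a tested concentration; inactive means the rest.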

How the values were obtained:
[1] = growth inhibition of DIPG glioma cells, dose response, cell-based, SU-DIPG-XVII, MIPE5.0, CellTiter-Glo, qHTS (AID 1347060; cut-off not given, nearly all actives have AC50 up to about 26 µM;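 on AC50: cells exposed to compound for 48 hours before viability readout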); conditions: SU-DIPG-XVII viability, CellTiter-Glo ATP luminescence
[2] = growth inhibition of DIPG glioma cells, dose response, cell-based, JHH-DIPG-1, MIPE4.0, CellTiter-Glo, qHTS (AID 1347062; cut-off not given, nearly all actives have AC50 up to about 27 µM;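 on AC50: cells exposed to compound for two days before readout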); conditions: JHH-DIPG-1 viability, CellTiter-Glo ATP luminescence
[3] = growth inhibition of DIPG glioma cells, dose response, cell-based, SU-DIPG-XIII, MIPE5.0, CellTiter-Glo, qHTS (AID 1347064; cut-off not given, nearly all actives have AC50 up to about 23 µM;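 on AC50: cells exposed to compound for 48 hours before the viability read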); conditions: SU-DIPG-XIII viability, CellTiter-Glo ATP luminescence
[4] = SU-DIPG-VI glioma cell viability, MIPE4.0 library, CellTiter-Glo luminescence, qHTS (AID 1347066; cut-off not given, nearly all actives have AC50 up to about 30 µM;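 further: cells exposed to compound for 48 hours before readout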); conditions: CellTiter-Glo ATP luminescence
[5] = JHH-DIPG-1 glioma cell viability, MIPE5.0 library, CellTiter-Glo luminescence, qHTS (AID 1347067; cut-off not given, nearly all actives have AC50 up to about 26 µM;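 further: cells exposed to compound for 48 hours before readout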); conditions: JHH-DIPG-1 glioma viability, CellTiter-Glo ATP luminescence
[6] = SU-DIPG-XXV glioma cell viability, MIPE5.0 library, qHTS (AID 1347068; cut-off not given, nearly all actives have IC50 up to about 30 µM;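 on IC50: cells exposed to compound for 48 hours before viability readout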)
[7] = sensitizers of A549 cells to miR-34 induction, primary screen, imaging, A549 dox-inducible miR-34, nuclei and caspase counts (AID 1347080;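 active means compounds whose cell count with miR-34 switched on is under 0.7 times the count with it off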); conditions: A549 miR-34 inducible, Hoechst nuclei count, 48 h
[8] = survival rescue of mitochondrial mutant cells in low glucose, primary screen, MELAS cybrids, Rieske KO mouse fibroblasts, CellTiter-Glo (AID 1508586;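 active means mean z-score across replicates of 1.96 or higher in either the MELAS or the Rieske mutant cell line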;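 further: z relative to plate mean and SD of compound and empty wells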)
[9] = viability loss in pontine glioma line – cell-based, SU-DIPG-XXV, MIPE5.0, CellTiter-Glo, qHTS, dose response (AID 1347065; cut-off not given, nearly all actives have AC50 up to about 26 µM;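 further: cells exposed to compound for 48 hours before ATP readout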); conditions: CellTiter-Glo ATP luminescence
[10] = modifiers of HSF1 nuclear foci, imaging, Selleck Cancer Library (AID 1347162; in the data active means plate-normalised HSF1 focus index below about 0.46); conditions: human cells, at 10 µM; SSMD: measured here: HSF1 foci SSMD mean; cell count: measured here: cell number; plate-normalised HSF1 focus index: stronger effect = lower value
[11] = ovarian cancer cell viability with rucaparib, profiling panel, oncology-focused library, rucaparib conditional (AID 1508598); conditions: patient-derived ovarian cancer cells, CellTiter-Glo viability, 144 h, stronger effect = lower value

CN(C(Cc1ccc(OS(=O)(=O)c2cccc3cnccc23)cc1)C(=O)N1CCN(c2ccccc2)CC1)S(=O)(=O)c1cccc2cnccc12 (centres undefined)
1.12 and 0.338: fold change ([7]; measured here: relative caspase fold change +Dox/-Dox)
inactive: outcome [1] | outcome [2] | outcome [3] | outcome [4] | outcome [5] | outcome [6] | fold change ([7]; stronger effect = lower value, cell number ratio, induced over uninduced) 0.886 and 0.945 | z-score ([8]; MELAS cybrid survival, CellTiter-Glo 48 h, stronger effect = higher value) -0.441
4410 and 6540: cell count ([7]; measured here: total cells with miR-34 induction, stronger effect = lower value)
4980 and 6920: cell count ([7]; measured here: total cells without miR-34 induction)
-1.42: z-score ([8]; Rieske KO mouse fibroblast survival, CellTiter-Glo 72 h)

Cc1ccc(C(=O)N(CCCN)[C@@H](c2nc3cc(Cl)ccc3c(=O)n2Cc2ccccc2)C(C)C)cc1
inactive: plate-normalised HSF1 focus index [10] 0.497 | viability ([11]; at 0.000305 µM, OCI-C5x cells, with rucaparib 10 µM, 100% = cells with rucaparib alone) 104% | viability ([11]; at 0.000305 µM, OCI-C5x cells, without rucaparib) 109% | viability ([11]; at 0.000305 µM, OCI-P5x cells, without rucaparib) 101% | viability ([11]; at 0.00122 µM, OCI-C5x cells, without rucaparib) 116%
-9.79: SSMD [10]
3920: cell count [10]
active: AC50 [1] 16.6 nM | AC50 [2] 13200 nM | AC50 [3] 5900 nM | AC50 [9] 9.34 nM | AC50 [5] 9340 nM | IC50 [6] 16.6 nM | viability ([11]; at 0.000305 µM, OCI-P5x cells, with rucaparib 20 µM, 100% = cells with rucaparib alone) 95.5% | viability ([11]; at 0.00122 µM, OCI-C5x cells, with rucaparib 10 µM, 100% = cells with rucaparib alone) 90.5% | viability ([11]; at 0.00122 µM, OCI-P5x cells, with rucaparib 20 µM, 100% = cells with rucaparib alone) 78.5% | viability ([11]; at 0.00122 µM, OCI-P5x cells, without rucaparib) 81.4% | viability ([11]; at 0.00488 µM, OCI-C5x cells, with rucaparib 10 µM, 100% = cells with rucaparib alone) 44.7% | viability ([11]; at 0.00488 µM, OCI-C5x cells, without rucaparib) 76.6% | viability ([11]; at 0.00488 µM, OCI-P5x cells, with rucaparib 20 µM, 100% = cells with rucaparib alone) 68.7% | viability ([11]; at 0.00488 µM, OCI-P5x cells, without rucaparib) 66.4% | viability ([11]; at 0.0195 µM, OCI-C5x cells, with rucaparib 10 µM, 100% = cells with rucaparib alone) 43.1% | viability ([11]; at 0.0195 µM, OCI-C5x cells, without rucaparib) 55.9% | viability ([11]; at 0.0195 µM, OCI-P5x cells, with rucaparib 20 µM, 100% = cells with rucaparib alone) 51.4% | viability ([11]; at 0.0195 µM, OCI-P5x cells, without rucaparib) 21.1% | viability ([11]; at 0.0781 µM, OCI-C5x cells, with rucaparib 10 µM, 100% = cells with rucaparib alone) 47.4% | viability ([11]; at 0.0781 µM, OCI-C5x cells, without rucaparib) 65.7% | viability ([11]; at 0.0781 µM, OCI-P5x cells, with rucaparib 20 µM, 100% = cells with rucaparib alone) 55.4% | viability ([11]; at 0.0781 µM, OCI-P5x cells, without rucaparib) 24.5% | viability ([11]; at 0.313 µM, OCI-C5x cells, with rucaparib 10 µM, 100% = cells with rucaparib alone) 56.5% | viability ([11]; at 0.313 µM, OCI-C5x cells, without rucaparib) 65.1% | viability ([11]; at 0.313 µM, OCI-P5x cells, with rucaparib 20 µM, 100% = cells with rucaparib alone) 54.8% | viability ([11]; at 0.313 µM, OCI-P5x cells, without rucaparib) 22.4% | viability ([11]; at 1.25 µM, OCI-C5x cells, with rucaparib 10 µM, 100% = cells with rucaparib alone) 50.7% | viability ([11]; at 1.25 µM, OCI-C5x cells, without rucaparib) 61.5% | viability ([11]; at 1.25 µM, OCI-P5x cells, with rucaparib 20 µM, 100% = cells with rucaparib alone) 56.9% | viability ([11]; at 1.25 µM, OCI-P5x cells, without rucaparib) 24.3% | viability ([11]; at 5 µM, OCI-C5x cells, with rucaparib 10 µM, 100% = cells with rucaparib alone) 6.32% | viability ([11]; at 5 µM, OCI-C5x cells, without rucaparib) 47.8% | viability ([11]; at 5 µM, OCI-P5x cells, with rucaparib 20 µM, 100% = cells with rucaparib alone) 26.6% | viability ([11]; at 5 µM, OCI-P5x cells, without rucaparib) 17.1%

O=C(Nc1cc(Cl)cc2c1[nH]c1cnccc12)c1cccnc1
inactive: outcome [1] | outcome [2] | outcome [3] | outcome [9] | outcome [4] | outcome [5] | outcome [6]

O=C(Nc1ccccc1)Nc1ccc(-c2ccc(C(=O)[C@@H]3CCC[C@H]3C(=O)O)cc2)cc1
inactive: outcome [1] | outcome [2] | outcome [9] | outcome [4] | outcome [5] | outcome [6]

CN1CC(=O)NC1=NC(=O)Nc1cccc(Cl)c1
active: AC50 [4] 23500 nM
inactive: outcome [1] | outcome [2] | outcome [3] | outcome [9] | outcome [5] | outcome [6]

COc1ccc(/C=C\c2cc(OC)c(OC)c(OC)c2)cc1NC(=O)[C@H](N)CO
active: AC50 [1] 83.3 nM | AC50 [2] 20.9 nM | AC50 [3] 590 nM | AC50 [9] 148 nM | AC50 [5] 235 nM | IC50 [6] 332 nM
